{"source": "PubChem BioAssay AID977622", "about": "(Broad Institute, 2014)", "key": {"[1]": {"experiment": "growth inhibition of wild-type GFP E. coli, dose response, h38 mutant RFP, cherry-pick (AID 977622)", "conditions": "24 h; activity change: E. coli mixed culture, total growth OD600 at 50 uM, at 50 µM; E. coli WT ribosome GFP fluorescence, mixed culture, at 50 µM (top of the series)"}, "[2]": {"system": "E. coli h38 humanized mutant ribosome RFP fluorescence, mixed culture, 24 h", "experiment": "growth inhibition of wild-type GFP E. coli, dose response, h38 mutant RFP, cherry-pick (AID 977622)", "conditions": "h38 mutant RFP at 50 uM; at 50 µM"}}, "note": "The whole screen tested about 1,900 compounds, of which fewer than 10 were called active. Another 39% or so got no clear call; they are omitted.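 The calls were made as follows: active = Green signal of the normal strain falls at least twice as much as red signal of the resistant mutant, with overall culture growth loss under a set limit; inconclusive = no clear call, values can overlap the other calls; inactive = the rest.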 Only a sample is shown.", "data": [{"smiles": "CCc1ccc(CN2CCCC(CNS(=O)(=O)c3ccc(OC)cc3)C2)cc1", "note": "(stereo unspecified)", "values": [{"measurement": "activity change", "setting": "[1]", "result": -13.3, "unit": "%"}, {"measurement": "outcome", "setting": "[1]", "result": "inactive"}, {"measurement": "activity change", "setting": "[2]", "result": 9.56, "unit": "%"}]}, {"smiles": "COc1ccc(OC)c(NC(=O)COc2ccc(S(=O)(=O)NC(C)C)cc2)c1", "values": [{"measurement": "activity change", "setting": "[1]", "result": -14.2, "unit": "%"}, {"measurement": "outcome", "setting": "[1]", "result": "inactive"}]}, {"smiles": "O=C1CCCc2ccccc2N1Cc1ccccc1", "values": [{"measurement": "activity change", "setting": "[1]", "result": -14.6, "unit": "%"}, {"measurement": "outcome", "setting": "[1]", "result": "inactive"}]}, {"smiles": "Cc1cccc(CN2C(=O)c3ccccc3Sc3ccc(C(=O)O)cc32)c1", "values": [{"measurement": "activity change", "setting": "[1]", "result": -13.7, "unit": "%"}, {"measurement": "outcome", "setting": "[1]", "result": "inactive"}]}, {"smiles": "Cc1noc(C)c1NC(=O)Nc1ccc2c(c1)C(=O)N([C@@H](C)CO)C[C@@H](C)[C@H](CN(C)C(=O)Nc1ccc3c(c1)OCO3)OCCCC[C@@H](C)O2", "values": [{"measurement": "activity change", "setting": "[1]", "result": -13.2, "unit": "%"}, {"measurement": "outcome", "setting": "[1]", "result": "inactive"}, {"measurement": "activity change", "setting": "[2]", "result": 26.4, "unit": "%"}]}, {"smiles": "C=CCn1c(C)cc(C(=O)CSc2nnc(C3CC3)n2C2CC2)c1C", "values": [{"measurement": "activity change", "setting": "[1]", "result": -20.6, "unit": "%"}, {"measurement": "outcome", "setting": "[1]", "result": "inactive"}, {"measurement": "activity change", "setting": "[2]", "result": -37.4, "unit": "%"}]}, {"smiles": "CN(C)S(=O)(=O)N1CCN(c2ccccc2Cl)CC1", "values": [{"measurement": "activity change", "setting": "[1]", "result": -14.9, "unit": "%"}, {"measurement": "outcome", "setting": "[1]", "result": "inactive"}, {"measurement": "activity change", "setting": "[2]", "result": -15.7, "unit": "%"}]}, {"smiles": "O=C(c1ccc(-n2cccn2)cc1)N1CCc2ccccc2C1", "values": [{"measurement": "activity change", "setting": "[1]", "result": -28.7, "unit": "%"}, {"measurement": "outcome", "setting": "[1]", "result": "inactive"}, {"measurement": "activity change", "setting": "[2]", "result": -27.7, "unit": "%"}]}, {"smiles": "Cc1onc(-c2ccccc2Cl)c1C(=O)Nc1ccc(Cl)cn1", "values": [{"measurement": "activity change", "setting": "[1]", "result": -9.88, "unit": "%"}, {"measurement": "outcome", "setting": "[1]", "result": "inactive"}]}, {"smiles": "COc1cc(C#N)ccc1OCC(=O)Nc1cccc(S(=O)(=O)N2CCCC2)c1", "values": [{"measurement": "activity change", "setting": "[1]", "result": -1.82, "unit": "%"}, {"measurement": "outcome", "setting": "[1]", "result": "inactive"}, {"measurement": "activity change", "setting": "[2]", "result": -20.8, "unit": "%"}]}, {"smiles": "COc1ccc(C2CC(=O)Oc3cc(C)cc(C)c32)cc1", "note": "(stereo unspecified)", "values": [{"measurement": "activity change", "setting": "[1]", "result": -0.711, "unit": "%"}, {"measurement": "outcome", "setting": "[1]", "result": "inactive"}, {"measurement": "activity change", "setting": "[2]", "result": 12.7, "unit": "%"}]}, {"smiles": "O=C(Nc1cc(S(=O)(=O)N2CCOCC2)ccc1N1CCOCC1)c1ccc([N+](=O)[O-])s1", "values": [{"measurement": "activity change", "setting": "[1]", "result": -3.16, "unit": "%"}, {"measurement": "outcome", "setting": "[1]", "result": "inactive"}, {"measurement": "activity change", "setting": "[2]", "result": 13.2, "unit": "%"}]}, {"smiles": "COc1ccccc1Cc1c(-c2ccc(F)cc2)nc2ccc(Br)cn12", "values": [{"measurement": "activity change", "setting": "[1]", "result": -10.3, "unit": "%"}, {"measurement": "outcome", "setting": "[1]", "result": "inactive"}]}, {"smiles": "CN(C)CCNc1ncnc2c1sc1nc(N3CCCC3)c3c(c12)CC(C)(C)OC3", "values": [{"measurement": "activity change", "setting": "[1]", "result": -21.5, "unit": "%"}, {"measurement": "outcome", "setting": "[1]", "result": "inactive"}, {"measurement": "activity change", "setting": "[2]", "result": -11.2, "unit": "%"}]}, {"smiles": "Cc1ccccc1NC(=O)c1ccccc1N(C)S(=O)(=O)c1ccccc1", "values": [{"measurement": "activity change", "setting": "[1]", "result": -14.8, "unit": "%"}, {"measurement": "outcome", "setting": "[1]", "result": "inactive"}, {"measurement": "activity change", "setting": "[2]", "result": -11.7, "unit": "%"}]}, {"smiles": "O=C1OC[C@@H]2CCCN2C(=O)[C@@H](CC(=O)N(CCO)Cc2ccccc2)C/C=C\\C[C@H]1Cc1ccc(F)cc1", "values": [{"measurement": "activity change", "setting": "[1]", "result": -20.1, "unit": "%"}, {"measurement": "outcome", "setting": "[1]", "result": "inactive"}, {"measurement": "activity change", "setting": "[2]", "result": -35.1, "unit": "%"}]}, {"smiles": "COc1cccc(CN(C)Cc2nc(Cc3ccccc3Cl)no2)c1", "values": [{"measurement": "activity change", "setting": "[1]", "result": -26.5, "unit": "%"}, {"measurement": "outcome", "setting": "[1]", "result": "inactive"}, {"measurement": "activity change", "setting": "[2]", "result": 24.2, "unit": "%"}]}, {"smiles": "CC(CCc1ccccc1)NC(=O)CCC1CCCC1", "note": "(stereo unspecified)", "values": [{"measurement": "activity change", "setting": "[1]", "result": -8.51, "unit": "%"}, {"measurement": "outcome", "setting": "[1]", "result": "inactive"}, {"measurement": "activity change", "setting": "[2]", "result": 4.55, "unit": "%"}]}, {"smiles": "CCNC(=O)C1(C)CCCN(Cc2cccc3ccccc23)C1", "note": "(stereo unspecified)", "values": [{"measurement": "activity change", "setting": "[1]", "result": 1.55, "unit": "%"}, {"measurement": "outcome", "setting": "[1]", "result": "inactive"}, {"measurement": "activity change", "setting": "[2]", "result": 69.8, "unit": "%"}]}, {"smiles": "CCS(=O)(=O)N1CCN(c2ccnc3cc(Cl)ccc23)CC1", "values": [{"measurement": "activity change", "setting": "[1]", "result": -3.73, "unit": "%"}, {"measurement": "outcome", "setting": "[1]", "result": "inactive"}, {"measurement": "activity change", "setting": "[2]", "result": 61.1, "unit": "%"}]}, {"smiles": "Cc1ccc(-n2cc(CNCCN3CCOC3=O)c(-c3ccc(F)cc3)n2)cc1", "values": [{"measurement": "activity change", "setting": "[1]", "result": -3.42, "unit": "%"}, {"measurement": "outcome", "setting": "[1]", "result": "inactive"}, {"measurement": "activity change", "setting": "[2]", "result": 31.2, "unit": "%"}]}, {"smiles": "Cc1cc(C)cc(NS(=O)(=O)c2cc(C(=O)NCc3ccccn3)ccc2Cl)c1", "values": [{"measurement": "activity change", "setting": "[1]", "result": -24.9, "unit": "%"}, {"measurement": "outcome", "setting": "[1]", "result": "inactive"}, {"measurement": "activity change", "setting": "[2]", "result": -5.16, "unit": "%"}]}]}
